What all share (test): DAPPL (digital affinity profiling via proximity ligation, sequencing); 10 mM Tris-HCl pH 7.5, 50 mM NaCl, 1 mM DTT, 4% glycerol, room temperature, 30 min; GST-TFs on glutathione beads, 16-mer random dsDNA library, 0.1% formaldehyde crosslink after washing; high values mean tight binding
In one assay the target is T1, FLI1 (Homo sapiens, UniProt Q01543 1-452).
T1 sequence: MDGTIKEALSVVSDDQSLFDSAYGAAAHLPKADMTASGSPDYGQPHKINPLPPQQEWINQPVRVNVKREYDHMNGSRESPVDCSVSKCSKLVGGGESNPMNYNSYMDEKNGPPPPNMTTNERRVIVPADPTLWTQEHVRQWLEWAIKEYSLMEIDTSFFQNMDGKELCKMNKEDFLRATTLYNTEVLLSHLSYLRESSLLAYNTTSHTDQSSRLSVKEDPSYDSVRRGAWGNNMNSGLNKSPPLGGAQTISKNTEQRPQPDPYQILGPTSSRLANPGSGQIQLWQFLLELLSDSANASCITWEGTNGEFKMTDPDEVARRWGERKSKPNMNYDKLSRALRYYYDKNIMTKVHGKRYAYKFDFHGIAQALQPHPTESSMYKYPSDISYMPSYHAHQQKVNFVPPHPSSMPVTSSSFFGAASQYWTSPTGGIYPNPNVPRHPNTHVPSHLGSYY
To be noted: protein: recombinant; tags: N-terminal GST; dsDNA, one strand shown. In outline: (§1)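 Sequencing on an Illumina NextSeq500 followed washing, crosslinking with 0.1% formaldehyde, proximity ligation (BsaI/T4 ligase, 1 h, 37 °C) and PCR amplification of pools that had been incubated for 30 min at room temperature with 200 nmole of a random double-stranded 16-mer DNA library in Tris/NaCl/DTT/glycerol buffer. Each pool held DNA-barcoded human transcription factors, expressed in yeast as GST fusions and captured on glutathione beads, plus a tag-only sample. Binding signal is a hexamer's read frequency for a factor divided by its frequency in the tag-only sample.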

The next assay concerns the target T2, ELK1 (Homo sapiens, UniProt P19419 1-428).
T2 sequence: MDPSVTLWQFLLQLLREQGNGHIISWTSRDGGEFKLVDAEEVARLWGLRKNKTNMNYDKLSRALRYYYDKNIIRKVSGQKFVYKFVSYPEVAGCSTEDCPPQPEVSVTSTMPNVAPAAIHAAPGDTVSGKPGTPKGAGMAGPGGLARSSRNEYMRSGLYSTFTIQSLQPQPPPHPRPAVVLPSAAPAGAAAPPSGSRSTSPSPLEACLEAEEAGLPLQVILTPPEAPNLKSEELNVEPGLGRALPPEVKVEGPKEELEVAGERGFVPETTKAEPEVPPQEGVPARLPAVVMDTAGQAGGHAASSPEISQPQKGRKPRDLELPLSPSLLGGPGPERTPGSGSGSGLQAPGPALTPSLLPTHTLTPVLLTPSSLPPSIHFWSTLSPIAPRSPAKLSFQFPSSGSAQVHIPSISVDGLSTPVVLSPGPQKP
The settings on record: protein: recombinant; tags: N-terminal GST; dsDNA, one strand shown. In outline: as §1

In another assay the target is T3, GABPA (Homo sapiens, UniProt Q06546 1-454).
T3 sequence: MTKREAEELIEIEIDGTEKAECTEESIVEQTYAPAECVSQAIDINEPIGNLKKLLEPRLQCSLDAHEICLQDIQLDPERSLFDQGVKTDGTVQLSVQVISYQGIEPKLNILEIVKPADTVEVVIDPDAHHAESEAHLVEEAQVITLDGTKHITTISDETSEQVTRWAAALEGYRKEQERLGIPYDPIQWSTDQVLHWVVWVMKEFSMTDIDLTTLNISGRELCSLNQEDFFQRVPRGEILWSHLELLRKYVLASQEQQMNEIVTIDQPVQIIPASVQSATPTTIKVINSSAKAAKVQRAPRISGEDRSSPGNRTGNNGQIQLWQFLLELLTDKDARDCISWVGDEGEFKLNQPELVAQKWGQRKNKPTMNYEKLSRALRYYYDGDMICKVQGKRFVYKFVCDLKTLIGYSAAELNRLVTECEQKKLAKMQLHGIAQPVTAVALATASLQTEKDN
The settings on record: protein: recombinant; tags: N-terminal GST; dsDNA, one strand shown. Summed up: as §1

For a further assay, the target named is T4, ERG (Homo sapiens, UniProt P11308 1-479).
T4 sequence: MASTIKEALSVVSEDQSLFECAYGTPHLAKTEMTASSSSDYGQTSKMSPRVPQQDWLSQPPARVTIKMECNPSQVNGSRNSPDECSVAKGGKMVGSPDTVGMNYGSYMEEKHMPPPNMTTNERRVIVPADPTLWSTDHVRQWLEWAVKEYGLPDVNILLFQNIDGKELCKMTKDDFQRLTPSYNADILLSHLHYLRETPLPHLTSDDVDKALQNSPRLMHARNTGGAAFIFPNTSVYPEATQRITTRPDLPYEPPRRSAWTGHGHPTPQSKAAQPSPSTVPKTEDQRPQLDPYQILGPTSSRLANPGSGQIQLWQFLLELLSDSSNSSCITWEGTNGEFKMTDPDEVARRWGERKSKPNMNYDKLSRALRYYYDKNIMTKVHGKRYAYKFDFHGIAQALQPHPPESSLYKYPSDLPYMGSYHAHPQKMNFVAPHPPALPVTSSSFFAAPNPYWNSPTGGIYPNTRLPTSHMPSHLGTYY
To be noted: protein: recombinant; tags: N-terminal GST; dsDNA, one strand shown. Summed up: as §1

The next assay addresses ELF1 (Homo sapiens, UniProt P32519 1-619). The settings on record: protein: recombinant; tags: N-terminal GST; dsDNA, one strand shown. Summed up:
as §1

The next assay concerns the target T5, EHF (Homo sapiens, UniProt Q9NZC4 1-300).
T5 sequence: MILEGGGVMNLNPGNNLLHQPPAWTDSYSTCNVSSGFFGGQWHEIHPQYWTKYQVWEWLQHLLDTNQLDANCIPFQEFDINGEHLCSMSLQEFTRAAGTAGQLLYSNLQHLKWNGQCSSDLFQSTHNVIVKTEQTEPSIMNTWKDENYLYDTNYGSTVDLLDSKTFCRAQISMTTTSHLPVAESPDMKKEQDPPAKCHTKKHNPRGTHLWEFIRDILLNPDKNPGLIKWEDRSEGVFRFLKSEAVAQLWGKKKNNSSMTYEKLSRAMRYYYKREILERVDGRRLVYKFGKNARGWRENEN
To be noted: protein: recombinant; tags: N-terminal GST; dsDNA, one strand shown. Summed up: as §1

The next assay deals with SPI1 (Homo sapiens, UniProt P17947 1-270). To be noted: protein: recombinant; tags: N-terminal GST; dsDNA, one strand shown. Summed up:
as §1

Another assay deals with SPIB (Homo sapiens, UniProt Q01892 1-262). The settings on record: protein: recombinant; tags: N-terminal GST; dsDNA, one strand shown. Summed up: as §1
Chain of SPIB (Q01892 whole entry): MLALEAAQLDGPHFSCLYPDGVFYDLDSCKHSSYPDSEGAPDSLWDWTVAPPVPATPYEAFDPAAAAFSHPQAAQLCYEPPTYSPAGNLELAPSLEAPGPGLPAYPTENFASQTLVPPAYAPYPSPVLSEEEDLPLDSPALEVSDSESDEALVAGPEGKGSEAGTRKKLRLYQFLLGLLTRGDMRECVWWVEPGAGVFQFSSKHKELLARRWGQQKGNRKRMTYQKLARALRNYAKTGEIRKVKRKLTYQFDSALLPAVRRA
The target in the next assay is T6, ELK3 (Homo sapiens, UniProt P41970 1-407).
T6 sequence: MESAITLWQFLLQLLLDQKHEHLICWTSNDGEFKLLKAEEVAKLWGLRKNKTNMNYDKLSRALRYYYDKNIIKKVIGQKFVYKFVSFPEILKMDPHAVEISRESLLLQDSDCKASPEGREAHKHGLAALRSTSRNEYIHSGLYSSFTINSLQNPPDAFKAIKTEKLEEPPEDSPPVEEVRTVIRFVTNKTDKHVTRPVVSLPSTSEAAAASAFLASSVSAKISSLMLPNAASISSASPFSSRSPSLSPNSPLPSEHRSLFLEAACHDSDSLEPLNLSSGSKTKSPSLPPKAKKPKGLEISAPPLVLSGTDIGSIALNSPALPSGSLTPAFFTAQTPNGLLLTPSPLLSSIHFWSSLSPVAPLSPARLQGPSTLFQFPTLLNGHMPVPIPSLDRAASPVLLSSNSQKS
The settings on record: protein: recombinant; tags: N-terminal GST; dsDNA, one strand shown. Summed up:
as §1

The target in another assay is T7, FEV (Homo sapiens, UniProt Q99581 1-238).
T7 sequence: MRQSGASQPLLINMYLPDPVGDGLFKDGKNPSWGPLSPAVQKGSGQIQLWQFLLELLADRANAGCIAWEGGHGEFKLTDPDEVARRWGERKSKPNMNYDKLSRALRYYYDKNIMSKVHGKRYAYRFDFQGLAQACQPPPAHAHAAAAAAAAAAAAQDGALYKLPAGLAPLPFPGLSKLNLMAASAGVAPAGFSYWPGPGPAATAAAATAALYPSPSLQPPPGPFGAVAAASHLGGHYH
To be noted: protein: recombinant; tags: N-terminal GST; dsDNA, one strand shown. In outline:
as §1

The target of a further assay is ETV5 (Homo sapiens, UniProt P41161 1-510). To be noted: protein: recombinant; tags: N-terminal GST; dsDNA, one strand shown. In outline:
as §1

A further assay addresses HSF1 (Homo sapiens, UniProt Q00613 1-529). To be noted: protein: recombinant; tags: N-terminal GST; chain copies: 3; dsDNA, one strand shown. In outline: as §1
A further assay concerns the target T8, SPIC (Homo sapiens, UniProt Q8N5J4 1-248).
T8 sequence: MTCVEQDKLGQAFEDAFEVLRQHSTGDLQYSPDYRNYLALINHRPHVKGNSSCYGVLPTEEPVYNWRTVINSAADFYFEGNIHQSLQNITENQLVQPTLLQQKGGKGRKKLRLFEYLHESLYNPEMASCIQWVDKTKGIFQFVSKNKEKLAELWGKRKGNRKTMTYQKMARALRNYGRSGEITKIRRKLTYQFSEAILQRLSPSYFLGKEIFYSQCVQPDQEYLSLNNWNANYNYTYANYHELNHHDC
The settings on record: protein: recombinant; tags: N-terminal GST; dsDNA, one strand shown. In outline: as §1

In the next assay the target is ELF4 (Homo sapiens, UniProt Q99607 1-663). To be noted: protein: recombinant; tags: N-terminal GST; dsDNA, one strand shown. Summed up: as §1
Chain of ELF4 (Q99607 whole entry): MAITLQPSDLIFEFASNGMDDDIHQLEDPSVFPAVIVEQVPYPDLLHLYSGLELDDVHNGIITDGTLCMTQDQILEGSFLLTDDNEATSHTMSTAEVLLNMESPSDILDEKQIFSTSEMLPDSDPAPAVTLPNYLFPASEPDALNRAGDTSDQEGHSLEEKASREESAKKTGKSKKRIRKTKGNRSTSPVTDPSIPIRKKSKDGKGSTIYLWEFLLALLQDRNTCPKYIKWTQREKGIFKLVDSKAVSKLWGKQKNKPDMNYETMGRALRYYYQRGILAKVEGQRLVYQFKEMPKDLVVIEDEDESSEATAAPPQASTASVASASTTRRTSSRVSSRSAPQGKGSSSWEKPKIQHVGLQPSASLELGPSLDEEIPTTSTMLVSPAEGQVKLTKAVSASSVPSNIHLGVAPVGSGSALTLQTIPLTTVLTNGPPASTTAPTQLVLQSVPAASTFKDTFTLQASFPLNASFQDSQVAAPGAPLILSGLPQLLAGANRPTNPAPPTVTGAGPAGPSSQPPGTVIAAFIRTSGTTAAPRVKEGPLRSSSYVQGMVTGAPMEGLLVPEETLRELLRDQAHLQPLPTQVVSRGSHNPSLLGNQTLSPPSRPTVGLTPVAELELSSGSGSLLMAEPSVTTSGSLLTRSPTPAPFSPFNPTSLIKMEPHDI
The target in another assay is T9, ELK4 (Homo sapiens, UniProt P28324-2 1-405).
T9 sequence: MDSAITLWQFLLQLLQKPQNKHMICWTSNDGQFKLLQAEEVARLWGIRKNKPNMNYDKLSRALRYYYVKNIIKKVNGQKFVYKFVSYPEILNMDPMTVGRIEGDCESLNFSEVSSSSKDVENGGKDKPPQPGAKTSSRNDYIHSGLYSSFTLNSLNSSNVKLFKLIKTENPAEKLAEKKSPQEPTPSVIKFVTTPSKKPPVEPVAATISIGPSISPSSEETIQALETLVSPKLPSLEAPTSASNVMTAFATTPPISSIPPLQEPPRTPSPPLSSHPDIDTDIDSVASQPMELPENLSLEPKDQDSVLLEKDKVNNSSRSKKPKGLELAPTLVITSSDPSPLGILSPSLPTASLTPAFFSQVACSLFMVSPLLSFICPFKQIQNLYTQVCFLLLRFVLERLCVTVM
The settings on record: protein: recombinant; tags: N-terminal GST; dsDNA, one strand shown. Summed up: as §1

The next assay addresses T10, ETV2 (Homo sapiens, UniProt O00321 1-342).
T10 sequence: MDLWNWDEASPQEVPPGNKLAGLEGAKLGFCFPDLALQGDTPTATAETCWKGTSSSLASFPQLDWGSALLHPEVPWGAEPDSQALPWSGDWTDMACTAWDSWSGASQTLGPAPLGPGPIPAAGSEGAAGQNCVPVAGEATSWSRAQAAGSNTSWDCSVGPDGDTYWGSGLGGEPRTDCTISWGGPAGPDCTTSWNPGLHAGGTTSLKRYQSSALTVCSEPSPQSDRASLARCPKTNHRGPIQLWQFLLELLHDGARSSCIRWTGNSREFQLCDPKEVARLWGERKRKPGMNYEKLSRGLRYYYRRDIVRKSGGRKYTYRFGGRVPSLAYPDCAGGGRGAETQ
To be noted: protein: recombinant; tags: N-terminal GST; dsDNA, one strand shown. In outline:
as §1

Another assay has as its target T11, ELF3 (Homo sapiens, UniProt P78545 1-371).
T11 sequence: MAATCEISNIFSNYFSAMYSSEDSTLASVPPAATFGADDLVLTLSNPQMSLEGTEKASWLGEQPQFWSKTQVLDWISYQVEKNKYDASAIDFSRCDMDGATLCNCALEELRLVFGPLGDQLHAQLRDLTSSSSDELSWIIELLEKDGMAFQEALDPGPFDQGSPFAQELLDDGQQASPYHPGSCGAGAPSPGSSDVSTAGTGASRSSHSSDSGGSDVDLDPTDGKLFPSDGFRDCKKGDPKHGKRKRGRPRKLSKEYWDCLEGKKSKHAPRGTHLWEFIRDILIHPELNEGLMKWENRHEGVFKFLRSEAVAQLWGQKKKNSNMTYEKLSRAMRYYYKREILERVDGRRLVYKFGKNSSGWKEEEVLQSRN
To be noted: protein: recombinant; tags: N-terminal GST; dsDNA, one strand shown. Summed up: as §1

Another assay deals with ETV1 (Homo sapiens, UniProt P50549 1-477). To be noted: protein: recombinant; tags: N-terminal GST; dsDNA, one strand shown. Summed up: as §1
Chain of ETV1 (P50549 whole entry): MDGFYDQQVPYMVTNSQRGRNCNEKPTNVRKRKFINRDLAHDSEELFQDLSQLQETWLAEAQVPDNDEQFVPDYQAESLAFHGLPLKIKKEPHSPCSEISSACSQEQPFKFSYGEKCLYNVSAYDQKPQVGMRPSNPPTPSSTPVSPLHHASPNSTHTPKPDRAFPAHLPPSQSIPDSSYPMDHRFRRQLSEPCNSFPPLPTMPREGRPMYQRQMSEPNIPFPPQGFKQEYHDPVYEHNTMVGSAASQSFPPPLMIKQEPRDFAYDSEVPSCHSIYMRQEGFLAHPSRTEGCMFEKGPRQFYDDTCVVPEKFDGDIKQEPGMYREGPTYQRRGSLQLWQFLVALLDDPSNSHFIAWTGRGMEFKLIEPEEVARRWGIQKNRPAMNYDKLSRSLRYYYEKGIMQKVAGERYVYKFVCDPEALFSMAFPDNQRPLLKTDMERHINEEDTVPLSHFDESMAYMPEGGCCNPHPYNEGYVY

Chain of ETV5 (P41161 whole entry): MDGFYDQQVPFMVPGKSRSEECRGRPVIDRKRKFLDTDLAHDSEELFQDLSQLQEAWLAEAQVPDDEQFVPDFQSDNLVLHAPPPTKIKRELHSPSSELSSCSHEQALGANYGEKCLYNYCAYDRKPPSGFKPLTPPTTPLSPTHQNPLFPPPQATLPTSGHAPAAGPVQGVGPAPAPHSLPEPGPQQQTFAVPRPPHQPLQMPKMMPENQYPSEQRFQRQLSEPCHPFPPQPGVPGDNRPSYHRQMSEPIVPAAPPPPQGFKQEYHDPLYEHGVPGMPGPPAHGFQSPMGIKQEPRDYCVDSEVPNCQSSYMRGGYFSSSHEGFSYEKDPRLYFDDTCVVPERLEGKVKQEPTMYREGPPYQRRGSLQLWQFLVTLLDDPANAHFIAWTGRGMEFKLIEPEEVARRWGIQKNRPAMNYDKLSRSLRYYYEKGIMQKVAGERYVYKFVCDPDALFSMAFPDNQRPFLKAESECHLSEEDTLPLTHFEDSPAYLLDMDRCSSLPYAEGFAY
Chain of ELF1 (P32519 whole entry): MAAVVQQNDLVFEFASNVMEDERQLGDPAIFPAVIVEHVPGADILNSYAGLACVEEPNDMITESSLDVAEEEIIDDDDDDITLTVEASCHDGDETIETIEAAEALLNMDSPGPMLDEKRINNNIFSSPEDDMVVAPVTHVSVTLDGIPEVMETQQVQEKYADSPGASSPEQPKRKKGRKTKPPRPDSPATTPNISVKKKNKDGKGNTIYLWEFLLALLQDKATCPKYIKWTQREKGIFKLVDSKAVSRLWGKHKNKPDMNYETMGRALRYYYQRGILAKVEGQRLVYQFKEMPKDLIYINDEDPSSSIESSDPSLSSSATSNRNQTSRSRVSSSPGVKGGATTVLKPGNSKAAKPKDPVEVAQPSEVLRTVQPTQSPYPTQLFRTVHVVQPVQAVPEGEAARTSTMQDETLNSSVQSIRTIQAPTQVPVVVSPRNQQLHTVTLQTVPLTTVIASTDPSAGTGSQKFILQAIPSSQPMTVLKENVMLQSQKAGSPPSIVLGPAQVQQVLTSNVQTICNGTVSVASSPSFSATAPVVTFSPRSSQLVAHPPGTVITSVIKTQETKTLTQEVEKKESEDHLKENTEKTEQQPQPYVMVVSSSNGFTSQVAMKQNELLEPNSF
Chain of HSF1 (Q00613 whole entry): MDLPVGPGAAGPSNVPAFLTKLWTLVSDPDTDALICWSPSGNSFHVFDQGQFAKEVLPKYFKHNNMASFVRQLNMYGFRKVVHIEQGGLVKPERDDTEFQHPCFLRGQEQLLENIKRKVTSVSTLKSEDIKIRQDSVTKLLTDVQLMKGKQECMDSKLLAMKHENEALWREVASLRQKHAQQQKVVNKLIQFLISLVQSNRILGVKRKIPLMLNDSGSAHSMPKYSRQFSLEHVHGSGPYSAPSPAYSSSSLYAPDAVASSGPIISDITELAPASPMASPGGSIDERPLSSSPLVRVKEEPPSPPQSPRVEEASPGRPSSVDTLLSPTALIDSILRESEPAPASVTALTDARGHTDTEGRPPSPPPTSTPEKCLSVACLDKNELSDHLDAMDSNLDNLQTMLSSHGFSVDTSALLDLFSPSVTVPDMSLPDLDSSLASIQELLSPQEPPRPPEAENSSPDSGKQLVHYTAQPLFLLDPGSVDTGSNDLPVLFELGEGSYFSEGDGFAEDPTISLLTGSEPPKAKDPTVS

Regarding CATTTC, the binding signal was 1.8 fold enrichment (6-mer frequency, TF over GST control) with FLI1; 1.86 fold enrichment (6-mer frequency, TF over GST control) with ELK1; 1.64 fold enrichment (6-mer frequency, TF over GST control) in the assay with GABPA; 2.07 fold enrichment (6-mer frequency, TF over GST control) with ERG; 1.63 fold enrichment (6-mer frequency, TF over GST control) in the assay with ELF1; 1.77 fold enrichment (6-mer frequency, TF over GST control) in the assay with EHF. Moreover, the binding signal with SPI1 was 1.97 fold enrichment (6-mer frequency, TF over GST control); in the assay with SPIB, 1.85 fold enrichment (6-mer frequency, TF over GST control); with ELK3, 1.67 fold enrichment (6-mer frequency, TF over GST control); with FEV, 2.2 fold enrichment (6-mer frequency, TF over GST control); with ETV5, 1.95 fold enrichment (6-mer frequency, TF over GST control); with HSF1, 1.13 fold enrichment (6-mer frequency, TF over GST control). Moreover, the binding signal is 1.88 fold enrichment (6-mer frequency, TF over GST control) in the assay with SPIC; 1.73 fold enrichment (6-mer frequency, TF over GST control) in the assay with ELF4; 1.66 fold enrichment (6-mer frequency, TF over GST control) with ELK4; 1.78 fold enrichment (6-mer frequency, TF over GST control) in the assay with ETV2; 1.61 fold enrichment (6-mer frequency, TF over GST control) in the assay with ELF3; 1.84 fold enrichment (6-mer frequency, TF over GST control) with ETV1.

The record behind these values is PMC7862700, “An all-to-all approach to the identification of sequence-specific readers for epigenetic DNA modifications on cytosine”.
